Biological target: POU1 (OCT1 POU domain) (human, UniProt P14859 260-458)
Assay: EMSA-SELEX-seq; no BOB1; 20 mM Tris-HCl pH 7.6, 140 mM NaCl, 10% glycerol, 0.5 mM EDTA, 0.05% Triton X-100, 0.1 mg/mL BSA, 0.1 mg/mL poly(dI-dC), 5 mM DTT, room temperature, 20 min; high values mean tight binding
Conditions: protein: recombinant; dsDNA, one strand shown
Procedure, shortened: (§1)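 After expression in E. coli BL21, tagged POU-domain proteins were purified under denaturing conditions and then renatured. Each binding reaction held 30 ng protein and 300 ng of a PCR-amplified double-stranded random 35-nt library in 20 μL Tris–HCl pH 7.6 binding buffer, with or without 28 ng coactivator protein, for 20 min at RT. Bands holding complexes were cut from native 6% PAGE, eluted and PCR-amplified across four rounds, and the output was Illumina-sequenced. The value given for binding preference is the share, in percent, of sequenced 8-mers fitting a motif pattern.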

Chain of POU1 (OCT1 POU domain) (P14859 260-458): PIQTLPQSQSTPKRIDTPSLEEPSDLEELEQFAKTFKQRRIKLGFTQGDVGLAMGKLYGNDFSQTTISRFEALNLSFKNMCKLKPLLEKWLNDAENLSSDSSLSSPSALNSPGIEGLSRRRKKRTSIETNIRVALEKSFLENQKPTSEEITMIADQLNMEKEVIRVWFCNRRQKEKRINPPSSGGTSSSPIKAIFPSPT

Going from AGGCAAAT to AGGCGAAT, the binding signal falls from 0.77 % of ANNNNAAN 8-mers to 0.0618 % of ANNNNAAN 8-mers.

Compared with AGCGCAAG, AAAAGAAG is higher in binding signal: 0.013 % of ANNNNAAN 8-mers for the first, 0.0629 % of ANNNNAAN 8-mers for the second.

First: ATGGAAAA
Second: ATTTGAAT
The binding signal of the first is lower: 0.233 % of ANNNNAAN 8-mers for the first, 1.84 % of ANNNNAAN 8-mers for the second.

First: AGTCAAAT
Second: AGAATAAA
The binding signal of the first is higher: 0.566 % of ANNNNAAN 8-mers for the first, 0.161 % of ANNNNAAN 8-mers for the second.

Compared with ACTCGAAC, ATTGGAAG is higher in binding signal: 0.016 % of ANNNNAAN 8-mers for the first, 0.0309 % of ANNNNAAN 8-mers for the second.

First: ACGCGAAT
Second: AGGGGAAG
The binding signal of the first is lower: 0.0389 % of ANNNNAAN 8-mers for the first, 0.0557 % of ANNNNAAN 8-mers for the second.

Compared with ATGAGAAC, ACAATAAA is higher in binding signal: 0.0404 % of ANNNNAAN 8-mers for the first, 0.0481 % of ANNNNAAN 8-mers for the second.

Going from AAGCAAAG to AAGGGAAA, the binding signal rises from 0.0847 % of ANNNNAAN 8-mers to 0.196 % of ANNNNAAN 8-mers.

First: ACAGTAAG
Second: ATCGAAAC
The binding signal of the first is higher: 0.0328 % of ANNNNAAN 8-mers for the first, 0.0275 % of ANNNNAAN 8-mers for the second.

Compared with ACCAAAAA, ATGGAAAG is higher in binding signal: 0.0336 % of ANNNNAAN 8-mers for the first, 0.148 % of ANNNNAAN 8-mers for the second.

Going from ATTAGAAA to ATCCCAAC, the binding signal falls from 0.0995 % of ANNNNAAN 8-mers to 0.0137 % of ANNNNAAN 8-mers.

First: ACACAAAT
Second: AAGAAAAC
The binding signal of the first is higher: 0.116 % of ANNNNAAN 8-mers for the first, 0.0473 % of ANNNNAAN 8-mers for the second.

Compared with AACAAAAG, AACCTAAT is higher in binding signal: 0.0522 % of ANNNNAAN 8-mers for the first, 0.0534 % of ANNNNAAN 8-mers for the second.

Going from AATGAAAG to ACGCTAAA, the binding signal falls from 0.0751 % of ANNNNAAN 8-mers to 0.0305 % of ANNNNAAN 8-mers.

Compared with AACGTAAC, AGCCGAAC is lower in binding signal: 0.0179 % of ANNNNAAN 8-mers for the first, 0.0133 % of ANNNNAAN 8-mers for the second.

Compared with ACAGAAAT, ACAGGAAA is lower in binding signal: 0.0568 % of ANNNNAAN 8-mers for the first, 0.0526 % of ANNNNAAN 8-mers for the second.

Compared with ATTAAAAG, AGTAGAAC is lower in binding signal: 0.149 % of ANNNNAAN 8-mers for the first, 0.0271 % of ANNNNAAN 8-mers for the second.

Going from AGCTAAAA to AGTTAAAT, the binding signal rises from 0.0282 % of ANNNNAAN 8-mers to 0.219 % of ANNNNAAN 8-mers.

Compared with AGGAGAAT, ACGTAAAA is lower in binding signal: 0.0789 % of ANNNNAAN 8-mers for the first, 0.0648 % of ANNNNAAN 8-mers for the second.

With ATCTGAAG the binding signal was 0.0297 % of ANNNNAAN 8-mers.

Biological target: T1, POU2 (OCT2 POU domain) (human, UniProt P09086 175-386)
T1 sequence: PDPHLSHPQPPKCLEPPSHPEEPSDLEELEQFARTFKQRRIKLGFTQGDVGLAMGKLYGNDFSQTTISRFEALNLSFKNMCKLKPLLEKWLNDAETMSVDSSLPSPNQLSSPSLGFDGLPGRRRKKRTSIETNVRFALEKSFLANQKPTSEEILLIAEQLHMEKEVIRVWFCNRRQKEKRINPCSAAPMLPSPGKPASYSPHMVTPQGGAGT
Assay: as above
Conditions: protein: recombinant; dsDNA, one strand shown
Procedure, shortened: as §1

Going from AGGCAAAT to AGGCGAAT, the binding signal falls from 0.546 % of ANNNNAAN 8-mers to 0.069 % of ANNNNAAN 8-mers.

Compared with AGCGCAAG, AAAAGAAG is higher in binding signal: 0.0121 % of ANNNNAAN 8-mers for the first, 0.076 % of ANNNNAAN 8-mers for the second.

Compared with ATGGAAAA, ATTTGAAT is higher in binding signal: 0.162 % of ANNNNAAN 8-mers for the first, 1.5 % of ANNNNAAN 8-mers for the second.

First: AGTCAAAT
Second: AGAATAAA
The binding signal of the first is higher: 0.367 % of ANNNNAAN 8-mers for the first, 0.182 % of ANNNNAAN 8-mers for the second.

First: ACTCGAAC
Second: ATTGGAAG
The binding signal of the first is lower: 0.0184 % of ANNNNAAN 8-mers for the first, 0.0547 % of ANNNNAAN 8-mers for the second.

Compared with ACGCGAAT, AGGGGAAG is higher in binding signal: 0.0512 % of ANNNNAAN 8-mers for the first, 0.0673 % of ANNNNAAN 8-mers for the second.

Going from ATGAGAAC to ACAATAAA, the binding signal falls from 0.0552 % of ANNNNAAN 8-mers to 0.0495 % of ANNNNAAN 8-mers.

First: AAGCAAAG
Second: AAGGGAAA
The binding signal of the first is lower: 0.0501 % of ANNNNAAN 8-mers for the first, 0.146 % of ANNNNAAN 8-mers for the second.

Compared with ACAGTAAG, ATCGAAAC is lower in binding signal: 0.0253 % of ANNNNAAN 8-mers for the first, 0.0236 % of ANNNNAAN 8-mers for the second.

Compared with ACCAAAAA, ATGGAAAG is higher in binding signal: 0.0328 % of ANNNNAAN 8-mers for the first, 0.112 % of ANNNNAAN 8-mers for the second.

Going from ATTAGAAA to ATCCCAAC, the binding signal falls from 0.106 % of ANNNNAAN 8-mers to 0.0213 % of ANNNNAAN 8-mers.

Going from ACACAAAT to AAGAAAAC, the binding signal falls from 0.0857 % of ANNNNAAN 8-mers to 0.0345 % of ANNNNAAN 8-mers.

First: AACAAAAG
Second: AACCTAAT
The binding signal of the first is lower: 0.0518 % of ANNNNAAN 8-mers for the first, 0.0875 % of ANNNNAAN 8-mers for the second.

Compared with AATGAAAG, ACGCTAAA is lower in binding signal: 0.088 % of ANNNNAAN 8-mers for the first, 0.0391 % of ANNNNAAN 8-mers for the second.

First: AACGTAAC
Second: AGCCGAAC
The binding signal of the first is higher: 0.0236 % of ANNNNAAN 8-mers for the first, 0.0161 % of ANNNNAAN 8-mers for the second.

Going from ACAGAAAT to ACAGGAAA, the binding signal falls from 0.0633 % of ANNNNAAN 8-mers to 0.0506 % of ANNNNAAN 8-mers.

Going from ATTAAAAG to AGTAGAAC, the binding signal falls from 0.171 % of ANNNNAAN 8-mers to 0.0242 % of ANNNNAAN 8-mers.

Going from AGCTAAAA to AGTTAAAT, the binding signal rises from 0.038 % of ANNNNAAN 8-mers to 0.213 % of ANNNNAAN 8-mers.

First: AGGAGAAT
Second: ACGTAAAA
The binding signal of the first is higher: 0.0771 % of ANNNNAAN 8-mers for the first, 0.0529 % of ANNNNAAN 8-mers for the second.

With ATCTGAAG the binding signal was 0.0409 % of ANNNNAAN 8-mers.
